High-throughput results (PubChem)
This is a sample that favours compounds with a hit; in the whole collection about 5.7% have one here.
KB-V1 cytotox – kills drug-selected multidrug resistant KB-V1 cells | KB-V1 MDR cells viability, CellTiter-Glo, 72 h | Potency, µM (top dose mostly 46.1 µM), most hits filed as cytotoxic | 400,000 tested, 3.4% active; note: nearly all actives have a fitted effect of over 60% in size
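Potencies derive from concentration-effect curves fitted to normalized luminescence (CellTiter-Glo) of KB-V1 cells treated for 72 h at 37 degrees C in phenol-red-free DMEM containing 10% FBS.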
HT1080 IDH1KD tx – toxicity to HT-1080 IDH1 knockdown cells (counter line). HT-1080 IDH1 knockdown viability, ATP luminescence, 48 h. Potency, µM (series often up to 46.1 µM), without a hit: top-dose activity, negative = toxicity, usual class: cytotoxic. 360,000 tested, 2% active;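 note: 0% = DMSO wells and -100% = cell-free medium wells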
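Cytotoxicity counter-line: IDH1KD HT-1080, 48 h, CellTiter-Glo. Curves classed by r2, magnitude and activity.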
HT1080-NT tox – kills 2HG-producing HT-1080-NT fibrosarcoma cells; HT-1080-NT fibrosarcoma viability, CellTiter-Glo ATP luminescence, 48 h; Potency, µM (series often up to 46.1 µM), for inactives: at the highest dose activity, negative = less viability, hits mostly cytotoxic; 360,000 tested, 1.6% active;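 note: NT is the 2HG producing partner of a matched IDH1 knockdown line; 0% = DMSO-treated cells and -100% = media-only wells without cells; nearly all actives have a fitted effect of over 55% in size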
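HT-1080-NT fibrosarcoma cells (2HG-overproducing), 750 cells/well in RPMI with 5% FBS, dosed after 2 h and incubated 48 h at 37C. CellTiter-Glo luminescence normalized to DMSO and no-cell wells; concentration-response curves fitted and classed.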
KB-3-1 tox – KB-3-1 parental cell cytotoxicity | KB-3-1 viability, CellTiter-Glo ATP luminescence, 72 h | Potency, µM (top dose mostly 46.1 µM), hits mostly cytotoxic | 400,000 tested, 1.4% active | AID 1347075; note: nearly all actives have a fitted effect of over 60% in size
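Here the drug-naive KB-3-1 line serves as comparator for MDR sub-line selectivity; cells received compound titrations, 72 h at 37 °C, then CellTiter-Glo readout.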
* marks the source's active call; other numbers are inactive results; i = inactive; u = inconclusive; x = no result given. Calls come from the whole dose curve; as a rule, active = well fitted curve in the direction sought with a large enough effect; inconclusive = small, poorly fitted or top-dose-only effect, or another doubt; inactive = no such curve, though single readings can be large; an effect the other way counts as inactive or inconclusive. Unless noted, % is set by controls: 0 for no effect and ±100 for the full control effect; potency is the fitted concentration of half-maximal effect.

SMILES	KB-V1 cytotox	HT1080 IDH1KD tx	HT1080-NT tox	KB-3-1 tox
Cc1ccsc1C(=O)NCC(c1cccs1)N1CCOCC1 (stereo unspecified)	u	u	18µM*	i
N#C/C(=C\c1ccc(-c2cc(Cl)ccc2Cl)o1)C(=O)Nc1ccccc1C(=O)O	i	x	x	i
COc1ccc(NC(=O)CCc2c(C)nc3nc(CNC(=O)OC(C)(C)C)nn3c2C)cc1OC	u	x	x	i
Cc1[nH]c2ccccc2c1C(=O)C(C)OC(=O)c1ccc(NC(=O)CC#N)cc1 (stereo unspecified)	i	6%	-8%	i
CCOc1cc(C(=O)N(Cc2nc(-c3ccc(C)cc3)no2)C(C)C)cc(OCC)c1OCC	i	x	x	i
CCN=c1scc(-c2ccccc2)n1/N=C/c1ccccn1	u	u	u	8.2µM*
COc1ccccc1CNC(=O)c1oc2ccc(S(=O)(=O)N3CCCCC3)cc2c1C	i	x	x	i
COc1ccc(CCNc2ncnc3c2oc2ccccc23)cc1OC	2.6µM*	-17%	7.9µM*	9.2µM*
COc1ccc(-c2nnc(SCC(=O)Oc3cc(C)ccc3C)o2)cc1	i	x	x	i
CCN(CC)CCNc1ccc(CO)c2oc3cc(Cl)ccc3c(=O)c12	u	-18%	u	u
Cc1ccc2nc(Cl)c(/C=N/NC(=O)CN3CCOCC3)cc2c1	i	-6%	-14%	i
CC1(C)CC(N2CCCCC2)=CC(=[N+]2CCCCC2)C1	i	u	4.1µM*	5.8µM*
S=C(NNc1cccc(Cl)c1)NC1CCCCC1	i	15µM*	u	i
O=C(Nc1cccnc1)C(Cc1ccccc1)n1cccc1 (stereo unspecified)	i	-13%	-8%	i
Cc1ccc2nc(C)cc(N/N=C/c3cccc(O)c3)c2c1	i	21µM*	u	i
COc1cc(CNCc2cccnc2)ccc1OCC(=O)NC(C)(C)C	i	-5%	3%	i
Cc1ccc(NC(=O)C(=O)NCCN2CCN(Cc3ccc([N+](=O)[O-])cc3)CC2)cc1	2.9µM*	3%	0%	i
CCCc1nc2ccccc2n1Cc1ccccc1OC	15µM*	-2%	u	u
CC(C)N(Cc1ccccc1)C(=O)c1nc(-c2ccc(Cl)cc2)n2c1CCCCC2	16µM*	x	x	i
O=C(O)c1ccc(N=NNc2cccc([N+](=O)[O-])c2)cc1	i	-15%	2%	i
O=C(O)c1ccc(/C=C(\c2nc3ccccc3[nH]2)c2nc3ccccc3s2)cc1	i	18µM*	u	u
CC(=O)c1cccc(NC(=S)NC(=O)c2ccccc2C)c1	i	0%	23%	i
COC(=O)c1cc(Nc2nc3ccccc3nc2NS(=O)(=O)c2ccc(C)cc2)ccc1Cl	i	x	x	u
O=[N+]([O-])c1ccc(Oc2cccc3cccnc23)c([N+](=O)[O-])c1	21µM*	23µM*	u	i
Cc1ccc(-c2noc(CCC(=O)N(C)c3ccccc3C)n2)cc1	13µM*	-3%	-4%	u
SMILES	KB-V1 cytotox	HT1080 IDH1KD tx	HT1080-NT tox	KB-3-1 tox
O=S(=O)(c1ccc(Br)cc1)c1nnn2c1nc(Nc1cccc(C(F)(F)F)c1)c1sccc12	i	x	x	i
COc1ccc(-c2ccnc(-c3ccc(O)cc3)n2)cc1	7.3µM*	1.5µM*	4.1µM*	5.8µM*
Cc1onc(-c2ccccc2Cl)c1C(=O)N1CCC(C(N)=O)CC1	i	11%	2%	i
CCC(=O)Nc1nc(-c2ccc3c(c2)CC(C)N3S(C)(=O)=O)cs1 (stereo unspecified)	i	-11%	-10%	u
O=C(Nc1ccc(Cl)cc1)C1CCCCN1S(=O)(=O)c1ccccc1 (stereo unspecified)	3.7µM*	u	u	23µM*
COc1cc(OC)c(NC(=O)c2c(N3CCCC3=O)c3cc(C)ccc3n2C)cc1Cl	i	x	x	i
Cc1ccc(CNc2nc(C)nc3sc4c(c23)CCC4)cc1	8.2µM*	0%	3%	i
COc1ccc(OCCSc2nnc(CCNC(=O)c3ccc(Cl)c(Cl)c3)n2C)cc1	i	-30%	-18%	i
Cc1ccc(C)c(S(=O)(=O)N2CCN(C(=O)Cc3sc(C)nc3-c3ccc(F)cc3)CC2)c1	23µM*	-5%	-6%	u
Oc1cccc(C2c3[nH]c4ccccc4c3CCN2Cc2ccc3c(c2)CCO3)c1 (stereo unspecified)	18µM*	23µM*	21µM*	21µM*
COc1cccc(/C=N/NC(=O)CNC(=O)CCc2ccccc2)c1O	u	21µM*	u	i
CCc1ccccc1NC(=O)C(CC)Sc1nc2cc3c(cc2c(=O)n1Cc1ccco1)OCO3 (stereo unspecified)	3.7µM*	-2%	-3%	u
COc1ccc(-c2ccccc2)cc1NCc1ccc(OC)c(OC)c1	16µM*	7%	10%	i
COc1ccc(/C=N/N(c2ccccc2)c2ccccc2)cc1O	i	-6%	-1%	i
CCOC(=O)/C(=C\c1ccc(Cl)cc1)c1nc2sc(C)c(C)c2c(=O)[nH]1	u	12µM*	10µM*	u
O=C(CCl)N1CCN(S(=O)(=O)Cc2ccccc2)CC1	u	u	u	23µM*
N#CC(=C1C=C(Br)C(=NO)C=C1Cl)c1ccc(Cl)cc1	i	-19%	-20%	u
COc1ccc(COc2cc(-c3cccc(OC)c3)nc3ccc(NC(C)=O)cc23)cc1	i	-6%	-20%	i
CCOc1cc2c3c(c1)C(C)=CC(C)(C)N3C(=O)C2=O	u	u	4.6µM*	21µM*
CC(C)n1c(O)c(N=NC(=O)Cn2ccc(C(F)(F)F)n2)c2ccccc21	8.2µM*	11%	-2%	u
CCOc1ccc(C(C)=O)cc1COc1cccnc1[N+](=O)[O-]	12µM*	u	u	u
COc1ccc2oc(C(=O)OCC(=O)N3CCCCC3C)c(C)c2c1 (stereo unspecified)	21µM*	-3%	2%	i
COc1ccc(-c2cc(C(=O)N3CCN(c4ccccc4OC)CC3)no2)cc1	i	23%	12%	i
CN(C)c1ccc(CNC(=O)CN2CCSc3ccc(S(=O)(=O)N(C)C)cc32)cc1	u	x	x	i
Cc1cc(C)n(CCc2nc3c4ccccc4nc(N4CCN(c5ccc(F)cc5)CC4)n3n2)n1	u	x	x	i
COC(=O)c1cc(=O)n(Cc2ccco2)c(=Nc2ccc(F)cc2)s1	23µM*	u	23µM*	u
